Data as given in ChEMBL document CHEMBL1961873, “Compounds: GSK PKIS; Assays: Nanosyn kinase panel” (2012).

Legend:
[1] = molecular target: Rho-associated protein kinase 1 (Homo sapiens) (UniProt Q13464); conditions: at 1 µM;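 further: reported values are mean percent inhibition of ROCK1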
[2] = molecular target: Rho-associated protein kinase 2 (Homo sapiens) (UniProt O75116); conditions: at 0.1 µM
[3] = molecular target: Rho-associated protein kinase 2 (Homo sapiens) (UniProt O75116); conditions: at 1 µM
[4] = molecular target: Ribosomal protein S6 kinase alpha-1 (Homo sapiens) (UniProt Q15418); conditions: at 0.1 µM
Ribosomal protein S6 kinase alpha-1 (Homo sapiens), sequence (Q15418 whole entry): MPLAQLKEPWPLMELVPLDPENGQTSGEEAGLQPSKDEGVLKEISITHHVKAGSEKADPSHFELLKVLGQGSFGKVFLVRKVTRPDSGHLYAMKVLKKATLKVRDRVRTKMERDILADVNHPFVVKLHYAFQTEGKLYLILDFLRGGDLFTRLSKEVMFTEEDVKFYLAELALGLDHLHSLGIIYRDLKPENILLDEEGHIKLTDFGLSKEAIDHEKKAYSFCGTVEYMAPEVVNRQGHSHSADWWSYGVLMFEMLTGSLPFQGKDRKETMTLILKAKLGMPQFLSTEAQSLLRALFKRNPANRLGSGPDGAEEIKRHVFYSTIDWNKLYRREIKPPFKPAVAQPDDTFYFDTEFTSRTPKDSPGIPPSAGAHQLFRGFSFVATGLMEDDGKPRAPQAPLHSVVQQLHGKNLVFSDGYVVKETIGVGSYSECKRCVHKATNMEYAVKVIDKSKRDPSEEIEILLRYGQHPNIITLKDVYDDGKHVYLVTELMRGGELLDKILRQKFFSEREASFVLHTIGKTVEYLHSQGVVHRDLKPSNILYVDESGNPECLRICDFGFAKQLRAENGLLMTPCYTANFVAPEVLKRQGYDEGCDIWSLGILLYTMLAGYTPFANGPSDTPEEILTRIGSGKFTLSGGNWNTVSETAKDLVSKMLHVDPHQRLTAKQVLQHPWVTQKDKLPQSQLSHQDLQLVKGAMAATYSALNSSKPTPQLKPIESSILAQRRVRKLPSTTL

[5] = molecular target: Ribosomal protein S6 kinase alpha-1 (Homo sapiens) (UniProt Q15418); conditions: at 1 µM
[6] = molecular target: Ribosomal protein S6 kinase alpha-3 (Homo sapiens) (UniProt P51812); conditions: at 0.1 µM
Ribosomal protein S6 kinase alpha-3 (Homo sapiens), sequence (P51812 whole entry): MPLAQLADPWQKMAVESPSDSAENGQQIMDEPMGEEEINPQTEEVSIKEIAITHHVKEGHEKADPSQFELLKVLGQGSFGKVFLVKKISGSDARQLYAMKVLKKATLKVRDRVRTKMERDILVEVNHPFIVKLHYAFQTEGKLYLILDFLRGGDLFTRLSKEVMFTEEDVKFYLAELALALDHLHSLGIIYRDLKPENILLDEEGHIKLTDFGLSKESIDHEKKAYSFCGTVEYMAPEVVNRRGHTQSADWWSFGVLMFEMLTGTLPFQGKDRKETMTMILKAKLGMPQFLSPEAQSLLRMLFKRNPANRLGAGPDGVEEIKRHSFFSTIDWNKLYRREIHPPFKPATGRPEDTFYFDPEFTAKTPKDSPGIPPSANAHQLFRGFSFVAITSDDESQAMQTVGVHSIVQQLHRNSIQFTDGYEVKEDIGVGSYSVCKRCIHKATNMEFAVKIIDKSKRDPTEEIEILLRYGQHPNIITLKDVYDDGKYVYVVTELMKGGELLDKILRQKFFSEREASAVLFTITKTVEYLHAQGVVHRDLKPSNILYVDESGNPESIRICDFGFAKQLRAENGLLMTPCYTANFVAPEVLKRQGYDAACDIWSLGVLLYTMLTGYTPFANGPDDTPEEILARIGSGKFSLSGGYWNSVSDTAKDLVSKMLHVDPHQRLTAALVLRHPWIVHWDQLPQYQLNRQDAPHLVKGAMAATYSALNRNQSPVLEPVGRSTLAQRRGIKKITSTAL

[7] = molecular target: Ribosomal protein S6 kinase alpha-3 (Homo sapiens) (UniProt P51812); conditions: at 1 µM
[8] = molecular target: Ribosomal protein S6 kinase alpha-2 (Homo sapiens) (UniProt Q15349); conditions: at 0.1 µM
Ribosomal protein S6 kinase alpha-2 (Homo sapiens), sequence (Q15349 whole entry): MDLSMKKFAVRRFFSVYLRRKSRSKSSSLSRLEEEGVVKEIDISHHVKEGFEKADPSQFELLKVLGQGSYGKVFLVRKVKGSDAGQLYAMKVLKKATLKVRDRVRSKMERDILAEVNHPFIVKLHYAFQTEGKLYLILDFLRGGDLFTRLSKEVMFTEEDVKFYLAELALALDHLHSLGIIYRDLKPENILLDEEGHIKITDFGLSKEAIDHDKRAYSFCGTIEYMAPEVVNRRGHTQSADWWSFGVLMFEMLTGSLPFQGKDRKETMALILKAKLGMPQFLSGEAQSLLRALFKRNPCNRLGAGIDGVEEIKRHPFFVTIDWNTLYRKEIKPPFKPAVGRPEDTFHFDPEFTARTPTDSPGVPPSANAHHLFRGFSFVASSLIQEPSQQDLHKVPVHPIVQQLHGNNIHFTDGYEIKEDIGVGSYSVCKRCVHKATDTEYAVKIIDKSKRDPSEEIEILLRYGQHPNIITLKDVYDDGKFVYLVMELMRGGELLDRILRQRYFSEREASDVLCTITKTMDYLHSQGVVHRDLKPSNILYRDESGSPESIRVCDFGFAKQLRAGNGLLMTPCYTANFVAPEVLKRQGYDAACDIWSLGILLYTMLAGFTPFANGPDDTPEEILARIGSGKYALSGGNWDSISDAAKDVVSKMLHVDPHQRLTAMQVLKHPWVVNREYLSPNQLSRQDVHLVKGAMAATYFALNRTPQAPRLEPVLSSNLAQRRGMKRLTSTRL

[9] = molecular target: Ribosomal protein S6 kinase alpha-2 (Homo sapiens) (UniProt Q15349); conditions: at 1 µM
[10] = molecular target: Ribosomal protein S6 kinase alpha-6 (Homo sapiens) (UniProt Q9UK32); conditions: at 0.1 µM
Ribosomal protein S6 kinase alpha-6 (Homo sapiens), sequence (Q9UK32 whole entry): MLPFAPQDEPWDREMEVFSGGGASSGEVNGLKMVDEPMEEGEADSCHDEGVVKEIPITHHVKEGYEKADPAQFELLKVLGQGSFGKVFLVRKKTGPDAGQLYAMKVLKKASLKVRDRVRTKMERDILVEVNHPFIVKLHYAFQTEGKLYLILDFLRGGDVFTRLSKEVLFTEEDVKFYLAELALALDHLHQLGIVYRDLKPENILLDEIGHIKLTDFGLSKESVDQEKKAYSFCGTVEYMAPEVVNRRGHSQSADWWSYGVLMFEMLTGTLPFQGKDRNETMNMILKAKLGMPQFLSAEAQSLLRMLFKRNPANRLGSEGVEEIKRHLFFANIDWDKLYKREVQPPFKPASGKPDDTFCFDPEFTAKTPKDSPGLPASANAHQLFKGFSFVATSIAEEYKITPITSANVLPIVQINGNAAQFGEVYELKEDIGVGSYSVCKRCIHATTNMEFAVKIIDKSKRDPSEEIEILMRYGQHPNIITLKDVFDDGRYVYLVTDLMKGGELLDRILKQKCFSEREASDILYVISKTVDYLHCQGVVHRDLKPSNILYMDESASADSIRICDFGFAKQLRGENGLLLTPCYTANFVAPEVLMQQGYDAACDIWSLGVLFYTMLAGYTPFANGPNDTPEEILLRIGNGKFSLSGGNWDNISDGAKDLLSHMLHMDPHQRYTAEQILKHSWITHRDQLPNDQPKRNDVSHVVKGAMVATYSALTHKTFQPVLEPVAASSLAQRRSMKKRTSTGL

[11] = molecular target: Ribosomal protein S6 kinase alpha-6 (Homo sapiens) (UniProt Q9UK32); conditions: at 1 µM
[12] = molecular target: T1, Serine/threonine-protein kinase Sgk1 (Homo sapiens) (UniProt O00141); conditions: at 0.1 µM
T1 sequence (whole entry): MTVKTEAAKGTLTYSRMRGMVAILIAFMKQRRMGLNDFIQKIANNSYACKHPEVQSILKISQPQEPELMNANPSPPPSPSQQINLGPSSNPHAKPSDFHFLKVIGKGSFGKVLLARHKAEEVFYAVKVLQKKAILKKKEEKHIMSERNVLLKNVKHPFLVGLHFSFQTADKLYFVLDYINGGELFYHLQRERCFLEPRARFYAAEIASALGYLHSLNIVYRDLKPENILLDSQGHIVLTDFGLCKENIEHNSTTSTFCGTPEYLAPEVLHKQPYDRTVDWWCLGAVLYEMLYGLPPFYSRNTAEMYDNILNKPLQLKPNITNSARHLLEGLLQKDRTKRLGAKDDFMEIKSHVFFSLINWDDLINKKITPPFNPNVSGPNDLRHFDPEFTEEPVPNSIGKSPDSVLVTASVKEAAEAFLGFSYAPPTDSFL

[13] = molecular target: T1, Serine/threonine-protein kinase Sgk1 (Homo sapiens); conditions: at 1 µM
[14] = molecular target: T2, Serine/threonine-protein kinase Sgk2 (Homo sapiens) (UniProt Q9HBY8); conditions: at 0.1 µM
T2 sequence (whole entry): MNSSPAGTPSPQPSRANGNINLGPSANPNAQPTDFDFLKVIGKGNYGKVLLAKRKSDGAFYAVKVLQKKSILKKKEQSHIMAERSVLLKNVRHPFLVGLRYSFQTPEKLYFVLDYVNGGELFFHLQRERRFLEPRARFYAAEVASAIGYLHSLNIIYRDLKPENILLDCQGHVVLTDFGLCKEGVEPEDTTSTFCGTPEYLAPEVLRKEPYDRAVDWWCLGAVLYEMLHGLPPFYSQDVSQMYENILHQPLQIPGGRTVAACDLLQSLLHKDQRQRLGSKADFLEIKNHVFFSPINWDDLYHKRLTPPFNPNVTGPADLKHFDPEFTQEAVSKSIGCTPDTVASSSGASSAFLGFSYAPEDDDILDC

[15] = molecular target: T2, Serine/threonine-protein kinase Sgk2 (Homo sapiens); conditions: at 1 µM
[16] = molecular target: T3, Serine/threonine-protein kinase Sgk3 (Homo sapiens) (UniProt Q96BR1); conditions: at 0.1 µM
T3 sequence (whole entry): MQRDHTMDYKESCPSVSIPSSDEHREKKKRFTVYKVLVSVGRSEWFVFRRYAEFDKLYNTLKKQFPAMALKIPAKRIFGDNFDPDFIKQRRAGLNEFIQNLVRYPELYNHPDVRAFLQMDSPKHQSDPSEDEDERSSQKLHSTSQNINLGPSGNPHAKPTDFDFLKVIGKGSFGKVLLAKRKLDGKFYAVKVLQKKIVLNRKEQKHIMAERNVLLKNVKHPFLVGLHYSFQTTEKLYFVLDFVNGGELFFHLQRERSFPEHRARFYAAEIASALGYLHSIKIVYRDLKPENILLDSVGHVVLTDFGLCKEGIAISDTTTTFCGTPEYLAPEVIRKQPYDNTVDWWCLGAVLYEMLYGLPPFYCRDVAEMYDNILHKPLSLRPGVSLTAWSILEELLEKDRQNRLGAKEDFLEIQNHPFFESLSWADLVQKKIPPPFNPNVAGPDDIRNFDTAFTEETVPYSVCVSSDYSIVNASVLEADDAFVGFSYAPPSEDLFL

[17] = molecular target: T3, Serine/threonine-protein kinase Sgk3 (Homo sapiens); conditions: at 1 µM
[18] = molecular target: 5'-AMP-activated protein kinase catalytic subunit alpha-1 (Homo sapiens) (UniProt Q13131); conditions: at 0.1 µM
5'-AMP-activated protein kinase catalytic subunit alpha-1 (Homo sapiens), sequence (Q13131 whole entry, looked up): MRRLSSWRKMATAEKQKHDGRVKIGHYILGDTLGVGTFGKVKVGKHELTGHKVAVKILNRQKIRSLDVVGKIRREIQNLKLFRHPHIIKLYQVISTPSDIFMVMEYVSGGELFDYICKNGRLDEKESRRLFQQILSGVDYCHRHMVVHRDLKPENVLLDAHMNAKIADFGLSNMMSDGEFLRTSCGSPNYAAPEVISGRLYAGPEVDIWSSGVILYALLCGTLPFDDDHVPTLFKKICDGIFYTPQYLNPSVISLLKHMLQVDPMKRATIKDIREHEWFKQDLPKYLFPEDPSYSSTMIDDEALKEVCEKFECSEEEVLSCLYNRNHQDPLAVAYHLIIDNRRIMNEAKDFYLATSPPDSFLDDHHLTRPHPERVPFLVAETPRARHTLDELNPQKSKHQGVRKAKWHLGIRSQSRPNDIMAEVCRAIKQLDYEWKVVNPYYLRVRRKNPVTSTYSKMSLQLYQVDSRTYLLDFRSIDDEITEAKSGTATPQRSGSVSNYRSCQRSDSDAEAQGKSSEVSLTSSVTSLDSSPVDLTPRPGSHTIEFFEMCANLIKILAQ

[19] = molecular target: 5'-AMP-activated protein kinase catalytic subunit alpha-1 (Homo sapiens) (UniProt Q13131); conditions: at 1 µM
[20] = molecular target: 5'-AMP-activated protein kinase catalytic subunit alpha-2 (Homo sapiens) (UniProt P54646); conditions: at 0.1 µM;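 further: mean inhibition measured on the AMPK complex of alpha2, beta1 and gamma1 subunits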

Rho-associated protein kinase 1 (Homo sapiens), sequence (Q13464 2-1354 limits assumed): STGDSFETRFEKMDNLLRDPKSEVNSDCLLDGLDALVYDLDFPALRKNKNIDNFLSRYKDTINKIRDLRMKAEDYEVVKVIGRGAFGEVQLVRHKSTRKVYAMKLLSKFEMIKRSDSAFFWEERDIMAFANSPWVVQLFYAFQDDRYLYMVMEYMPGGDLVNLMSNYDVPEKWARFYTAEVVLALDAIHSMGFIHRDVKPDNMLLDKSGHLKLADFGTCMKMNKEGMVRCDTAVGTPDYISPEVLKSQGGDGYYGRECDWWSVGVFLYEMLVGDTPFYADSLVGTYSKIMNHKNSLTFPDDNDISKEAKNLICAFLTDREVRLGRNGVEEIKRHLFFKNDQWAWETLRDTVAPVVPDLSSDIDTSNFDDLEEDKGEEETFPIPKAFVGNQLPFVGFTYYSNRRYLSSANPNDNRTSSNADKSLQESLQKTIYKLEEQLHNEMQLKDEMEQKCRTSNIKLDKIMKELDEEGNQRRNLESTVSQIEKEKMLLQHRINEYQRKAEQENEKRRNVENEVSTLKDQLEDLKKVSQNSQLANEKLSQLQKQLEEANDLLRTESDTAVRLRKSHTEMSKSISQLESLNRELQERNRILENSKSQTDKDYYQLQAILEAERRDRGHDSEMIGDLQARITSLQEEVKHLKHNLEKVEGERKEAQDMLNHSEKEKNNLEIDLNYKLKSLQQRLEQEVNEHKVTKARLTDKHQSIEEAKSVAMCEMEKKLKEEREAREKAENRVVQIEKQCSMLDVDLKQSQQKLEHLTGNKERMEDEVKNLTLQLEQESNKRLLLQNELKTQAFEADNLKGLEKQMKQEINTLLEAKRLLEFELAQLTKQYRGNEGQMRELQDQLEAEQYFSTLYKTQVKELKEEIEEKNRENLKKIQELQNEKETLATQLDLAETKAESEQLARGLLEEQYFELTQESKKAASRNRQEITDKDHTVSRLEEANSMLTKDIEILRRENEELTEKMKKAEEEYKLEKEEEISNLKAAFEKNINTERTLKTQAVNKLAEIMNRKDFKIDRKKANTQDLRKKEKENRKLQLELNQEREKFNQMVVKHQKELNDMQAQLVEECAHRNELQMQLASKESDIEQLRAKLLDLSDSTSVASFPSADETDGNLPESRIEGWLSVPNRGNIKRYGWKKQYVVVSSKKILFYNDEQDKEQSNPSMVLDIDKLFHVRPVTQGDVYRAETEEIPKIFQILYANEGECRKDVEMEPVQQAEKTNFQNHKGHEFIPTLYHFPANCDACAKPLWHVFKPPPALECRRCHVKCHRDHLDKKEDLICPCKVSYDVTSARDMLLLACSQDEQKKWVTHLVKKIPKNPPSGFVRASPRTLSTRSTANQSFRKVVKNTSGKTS

Row | Compound | inhibition [1] | inhibition [2] | inhibition [3] | inhibition [4] | inhibition [5] | inhibition [6] | inhibition [7] | inhibition [8] | inhibition [9] | inhibition [10] | inhibition [11] | inhibition [12] | inhibition [13] | inhibition [14] | inhibition [15] | inhibition [16] | inhibition [17] | inhibition [18] | inhibition [19] | inhibition [20]
1 | CS(=O)(=O)CCNCc1ccc(-c2ccc3ncnc(Nc4ccc(OCc5ccccc5)c(Cl)c4)c3c2)o1 | 3.86% | 1.28% | 5.61% | 0.36% | 2.7% | -1.21% | 1.51% | 1.08% | 2.7% | -0.67% | 0.49% | 0.96% | 1.58% | 2.63% | 0.46% | -0.5% | 1.84% | -1.82% | -0.45% | 3.82%
2 | N#Cc1c(NC(=O)c2cccc3ccccc23)sc2c1CCCC2 | 2.34% | 1.81% | 1.22% | 1.91% | 0.22% | 1.01% | 0.5% | 2.55% | 2.14% | 1.14% | 1.27% | 3.76% | 0.45% | 1.09% | 1.34% | 1.65% | 2.42% | 1.14% | 2.66% | 3.83%
3 | CS(=O)(=O)Nc1ccc(N/C=C2\C(=O)Nc3ccccc32)cc1 | 1.4% | -0.88% | 1.99% | 1.8% | 9.64% | 1.88% | 9.89% | 0.85% | 13.8% | 0.95% | 11% | 0.01% | 12.3% | -2.1% | 1.93% | -3.12% | -0.79% | 0.57% | 12% | -0.35%
4 | CCn1c(-c2nonc2N)nc2ccncc21 | 1.28% | 0.14% | 0.99% | 0.57% | 0.69% | 0.32% | 0.16% | -0.05% | 1.68% | 1.33% | 1.11% | 0.13% | 1.04% | 2.07% | -2.06% | 0.78% | 0.08% | 2.35% | 0.79% | -1.16%
5 | Fc1cccc(COc2ccc(Nc3ncnc4cc(-c5ccc[nH]5)sc34)cc2Cl)c1 | 1.71% | 1.64% | 2.17% | 2.06% | 0.75% | 2.4% | 2.56% | 1.77% | 2.41% | 1.15% | 2.27% | 1.92% | 3.96% | -0.18% | 5.58% | 0.1% | 4.46% | 1.8% | 0.98% | 3.81%
6 | CS(=O)(=O)CCNCc1nc(-c2ccc3ncnc(Nc4ccc(F)c(Cl)c4)c3c2)cs1 | 2.92% | 2.45% | 5.8% | 1.4% | 3.63% | 1.07% | 2.43% | -0.57% | 0.84% | 0.69% | 1.36% | 0.28% | 4.55% | 2.82% | -2.15% | 3.08% | 2.67% | 2.39% | 1.3% | -4.68%
7 | CCn1c(-c2nonc2N)nc2cncc(C(=O)N3CCNCC3)c21 |  | 3.45% | 4.33% | 1.84% | 3.1% | 0.8% | -0.05% | 3.17% | 3.01% | 1.32% | 2.55% | 1.92% | 4.77% | 3.56% | 4.56% | 5.25% | 6.39% | 3.24% | 4.88% | 8.15%
